The source of these data is PubChem BioAssay (NCI).

This is part of a sample that, as a whole, favours compounds with a hit. Of some 83,000 tested, about 20% had one in any assay.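 Single-concentration screen, 48 h exposure, 96-well plates. Endpoint: percent growth. Below 10 = active.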 A number with no mark means an inactive call. The source made the active and inactive calls.

What all share (assay): NCI-60 one-dose screen, 48 h (100 = growth as untreated, 0 = no growth, -100 = all killed)
One assay has as its system HCT-15 colon. The note with it: 10 µM unless noted.
A further assay has as its system HT29 colon. The settings on record: 10 µM unless noted.
A further assay concerns SNB-75 CNS. The note with it: 10 µM unless noted.
The test system of another assay is SNB-19 CNS. The settings on record: 10 µM unless noted.
The test system of another assay is U251 CNS. The settings on record: 10 µM unless noted.
For another assay, the system named is PC-3 prostate. The settings on record: 10 µM unless noted.
The next assay deals with SK-MEL-5 melanoma. The settings on record: 10 µM unless noted.
The subject of another assay is UACC-62 melanoma. The note with it: 10 µM unless noted.
The next assay has as its system LOX IMVI melanoma. The settings on record: 10 µM unless noted.
The subject of a further assay is SK-MEL-28 melanoma. The settings on record: 10 µM unless noted.
The next assay concerns SK-MEL-2 melanoma. The note with it: 10 µM unless noted.
A further assay deals with EKVX NSCLC. The settings on record: 10 µM.
Another assay concerns SN12C renal. The settings on record: 10 µM unless noted.
The next assay deals with UO-31 renal. The note with it: 10 µM unless noted.
A further assay relates to TK-10 renal. The note with it: 10 µM unless noted.
A further assay deals with ACHN renal. The settings on record: 10 µM unless noted.
The test system of a further assay is CCRF-CEM leukemia. The note with it: 10 µM.
For another assay, the system named is MOLT-4 leukemia. The note with it: 10 µM unless noted.
A further assay relates to CAKI-1 renal. The settings on record: 10 µM unless noted.
For another assay, the system named is A498 renal. The note with it: 10 µM unless noted.

Regarding `CCCCCCNC(=O)Oc1ccc(/C(=C(/C)Cc2ccc(OC)cc2)c2ccc(OCCN3CCCCC3)cc2)cc1`, the growth is 31.6% in the assay with HCT-15 colon; 19.5% in the assay on HT29 colon; 66.7% in the assay with SNB-75 CNS; 86.3% with SNB-19 CNS; 63.1% in the assay with U251 CNS; 76.4% in the assay with PC-3 prostate. The growth in the assay with SK-MEL-5 melanoma was 80.4%; with UACC-62 melanoma it was 88.4%; with LOX IMVI melanoma, 82.9%; in the assay with SK-MEL-28 melanoma it was 96.8%; in the assay with SK-MEL-2 melanoma, 101%; with EKVX NSCLC it was 81.9%. For the same molecule, the growth in the assay with SN12C renal was 80.1%; in the assay with UO-31 renal, 58.5%; in the assay on TK-10 renal it was 89.8%; in the assay with ACHN renal it was 99.5%; in the assay on CCRF-CEM leukemia, 72%; in the assay with MOLT-4 leukemia, 69.3%.
Regarding `CCCNC(=O)Oc1ccc(/C(=C(/C)Cc2ccc(OC)cc2)c2ccc(OCCN3CCCC3)cc2)cc1`, the growth with HCT-15 colon was 16.9%; in the assay with HT29 colon, 0.741% (active); with SNB-75 CNS it was 48.2%; in the assay with SNB-19 CNS it was 78.6%; in the assay with U251 CNS, 48.6%; in the assay with PC-3 prostate, 56.4%. Besides, the growth in the assay with SK-MEL-5 melanoma was 11.7%; in the assay on UACC-62 melanoma it was 52.5%; in the assay on LOX IMVI melanoma, 48.4%; in the assay on SK-MEL-28 melanoma, 55.8%; with SK-MEL-2 melanoma it was 98.8%; in the assay with EKVX NSCLC, 70.1%. In addition, the growth in the assay with SN12C renal is 71.3%; with UO-31 renal, 50.3%; in the assay on TK-10 renal, 83.4%; with ACHN renal, 78.6%; in the assay with CCRF-CEM leukemia it was 50.7%; in the assay on MOLT-4 leukemia, 52.8%.
For the molecule `Clc1ccc(N/N=C(/c2ccccc2)c2ccccn2)nc1`, the growth with HCT-15 colon was 16.2%; in the assay on HT29 colon, 36.1%; with SNB-75 CNS, 43.4%; in the assay with SNB-19 CNS, 60.1%; in the assay with U251 CNS, 42.1%; in the assay with PC-3 prostate it was 35.5%. Also, the growth in the assay on SK-MEL-5 melanoma is 25.3%; in the assay on UACC-62 melanoma it was 32.5%; in the assay on LOX IMVI melanoma, 21.5%; with SK-MEL-28 melanoma it was 51.9%; in the assay with SK-MEL-2 melanoma it was 63.5%; in the assay on EKVX NSCLC, 18.5%. Moreover, the growth with SN12C renal was 47.3%; in the assay on TK-10 renal it was 37.3%; in the assay on ACHN renal, 24.1%; in the assay on CAKI-1 renal it was 36.2%; with A498 renal, 52.7%; in the assay on MOLT-4 leukemia, 6.84% (active).
On to `O=C(O)/C(Br)=C/c1c[nH]c2ccc(Br)cc12`, for which the growth in the assay with HCT-15 colon is 114%; in the assay with HT29 colon, 106%; with SNB-75 CNS, 105%; in the assay on SNB-19 CNS, 126%; in the assay on U251 CNS, 105%; in the assay with PC-3 prostate it was 123%. In addition, the growth with SK-MEL-5 melanoma is 107%; in the assay with UACC-62 melanoma, 104%; in the assay on LOX IMVI melanoma, 101%; in the assay on SK-MEL-28 melanoma, 63.7%; in the assay with SK-MEL-2 melanoma it was 99%; with EKVX NSCLC, 119%. Moreover, the growth with SN12C renal is 108%; in the assay on TK-10 renal, 117%; in the assay on ACHN renal, 104%; with CAKI-1 renal, 97.6%; in the assay with A498 renal it was 132%; in the assay on CCRF-CEM leukemia it was -46.1% (active). Also, the growth in the assay on MOLT-4 leukemia is 31.8%.
In the case of `Cc1nc(NC(=S)Nc2ccc(F)cc2)sc1C(=O)NNC(=S)Nc1ccc(F)cc1`, the growth was 61.9% in the assay on HCT-15 colon; 61.7% in the assay on HT29 colon; 113% with SNB-75 CNS; 76.9% in the assay on SNB-19 CNS; 53.1% in the assay with U251 CNS; 52.1% with PC-3 prostate. Also, the growth in the assay with SK-MEL-5 melanoma was 48.8%; with UACC-62 melanoma it was 36.9%; with LOX IMVI melanoma, 70.6%; in the assay with SK-MEL-28 melanoma it was 78%; with SK-MEL-2 melanoma it was 3.22% (active); with EKVX NSCLC, 63.2%. Also, the growth in the assay with SN12C renal was 71.8%; in the assay with TK-10 renal, 43.5%; in the assay with ACHN renal, 65.3%; with CAKI-1 renal it was 101%; in the assay with A498 renal it was 53.6%; in the assay on CCRF-CEM leukemia, 40.1%. In addition, the growth in the assay with MOLT-4 leukemia was 36.5%.
Turning to `COc1cccc(CNC(=O)c2cccc(C3CC(=O)c4c(cc(OC)c(OC)c4OC)O3)c2)c1` (configuration not stated), the growth in the assay with HCT-15 colon was 43.5%; in the assay with HT29 colon it was 68%; in the assay with SNB-75 CNS it was 27.7%; with SNB-19 CNS, 51.2%; with U251 CNS, 49.3%; with PC-3 prostate, 20.8%. For the same molecule, the growth in the assay with SK-MEL-5 melanoma is 59.4%; with UACC-62 melanoma, 24.3%; in the assay with LOX IMVI melanoma, 44.9%; in the assay on SK-MEL-28 melanoma, 65.7%; in the assay with SK-MEL-2 melanoma it was 38.5%; in the assay with EKVX NSCLC, 72.4%. The growth in the assay on SN12C renal is 72.7%; in the assay with TK-10 renal it was 87.7%; with ACHN renal it was 47.9%; in the assay on CAKI-1 renal, 77.3%; in the assay with A498 renal, 81.7%; with CCRF-CEM leukemia, 13.3%. Besides, the growth in the assay with MOLT-4 leukemia was 67%.
Consider `CC(C)CSc1nc(-c2ccc(F)cc2)c(C#N)c(N2CCCCC2)n1`, for which the growth in the assay on HCT-15 colon is 92.2%; in the assay with HT29 colon, 87.6%; in the assay on SNB-75 CNS, 100%; in the assay on SNB-19 CNS, 104%; in the assay with U251 CNS it was 93%; with PC-3 prostate, 82%. Further, the growth was 94.3% with SK-MEL-5 melanoma; 82.1% in the assay on UACC-62 melanoma; 92.9% in the assay on LOX IMVI melanoma; 94.3% with SK-MEL-28 melanoma; 85.5% with SK-MEL-2 melanoma; 93.4% in the assay on EKVX NSCLC. Moreover, the growth was 105% in the assay with SN12C renal; 95.3% in the assay on UO-31 renal; 91.4% with TK-10 renal; 98.8% in the assay on ACHN renal; 94.4% in the assay on CCRF-CEM leukemia; 95.3% in the assay with MOLT-4 leukemia.
As for `O=C(Oc1ccccc1)c1ccccc1Cl`, the growth is 98% in the assay with HCT-15 colon; 118% in the assay with HT29 colon; 89.6% in the assay with SNB-75 CNS; 104% in the assay with SNB-19 CNS; 98.5% in the assay on U251 CNS; 95% in the assay with PC-3 prostate. Further, the growth in the assay on SK-MEL-5 melanoma was 104%; with UACC-62 melanoma it was 107%; in the assay on LOX IMVI melanoma, 107%; with SK-MEL-28 melanoma it was 107%; in the assay on SK-MEL-2 melanoma, 123%; in the assay on EKVX NSCLC it was 99.6%. Besides, the growth in the assay with SN12C renal was 107%; in the assay with UO-31 renal, 96.7%; in the assay with TK-10 renal, 111%; in the assay on ACHN renal, 102%; in the assay on CCRF-CEM leukemia it was -11.9% (active); with MOLT-4 leukemia, 110%.
